Assay outcomes: PubChem, National Center for Advancing Translational Sciences (NCATS)
A selection: hits, their analogues and other compounds. The true share with any hit is near 0.92%.
WRN inhibitor: qHTS for Inhibitors of WRN Helicase. Bifunctional 3'-5' exonuclease/ATP-dependent helicase WRN (Homo sapiens), Q14191. WRN helicase unwinding, fluorescent forked duplex, kinetic. Potency, µM (highest dose often 114 µM), hits mostly inhibitors. 360,000 tested, 0.46% active. AID 651768, 2012; further: nearly all actives have a fitted effect of over 55% in size
Target sequence (Q14191 whole entry, looked up): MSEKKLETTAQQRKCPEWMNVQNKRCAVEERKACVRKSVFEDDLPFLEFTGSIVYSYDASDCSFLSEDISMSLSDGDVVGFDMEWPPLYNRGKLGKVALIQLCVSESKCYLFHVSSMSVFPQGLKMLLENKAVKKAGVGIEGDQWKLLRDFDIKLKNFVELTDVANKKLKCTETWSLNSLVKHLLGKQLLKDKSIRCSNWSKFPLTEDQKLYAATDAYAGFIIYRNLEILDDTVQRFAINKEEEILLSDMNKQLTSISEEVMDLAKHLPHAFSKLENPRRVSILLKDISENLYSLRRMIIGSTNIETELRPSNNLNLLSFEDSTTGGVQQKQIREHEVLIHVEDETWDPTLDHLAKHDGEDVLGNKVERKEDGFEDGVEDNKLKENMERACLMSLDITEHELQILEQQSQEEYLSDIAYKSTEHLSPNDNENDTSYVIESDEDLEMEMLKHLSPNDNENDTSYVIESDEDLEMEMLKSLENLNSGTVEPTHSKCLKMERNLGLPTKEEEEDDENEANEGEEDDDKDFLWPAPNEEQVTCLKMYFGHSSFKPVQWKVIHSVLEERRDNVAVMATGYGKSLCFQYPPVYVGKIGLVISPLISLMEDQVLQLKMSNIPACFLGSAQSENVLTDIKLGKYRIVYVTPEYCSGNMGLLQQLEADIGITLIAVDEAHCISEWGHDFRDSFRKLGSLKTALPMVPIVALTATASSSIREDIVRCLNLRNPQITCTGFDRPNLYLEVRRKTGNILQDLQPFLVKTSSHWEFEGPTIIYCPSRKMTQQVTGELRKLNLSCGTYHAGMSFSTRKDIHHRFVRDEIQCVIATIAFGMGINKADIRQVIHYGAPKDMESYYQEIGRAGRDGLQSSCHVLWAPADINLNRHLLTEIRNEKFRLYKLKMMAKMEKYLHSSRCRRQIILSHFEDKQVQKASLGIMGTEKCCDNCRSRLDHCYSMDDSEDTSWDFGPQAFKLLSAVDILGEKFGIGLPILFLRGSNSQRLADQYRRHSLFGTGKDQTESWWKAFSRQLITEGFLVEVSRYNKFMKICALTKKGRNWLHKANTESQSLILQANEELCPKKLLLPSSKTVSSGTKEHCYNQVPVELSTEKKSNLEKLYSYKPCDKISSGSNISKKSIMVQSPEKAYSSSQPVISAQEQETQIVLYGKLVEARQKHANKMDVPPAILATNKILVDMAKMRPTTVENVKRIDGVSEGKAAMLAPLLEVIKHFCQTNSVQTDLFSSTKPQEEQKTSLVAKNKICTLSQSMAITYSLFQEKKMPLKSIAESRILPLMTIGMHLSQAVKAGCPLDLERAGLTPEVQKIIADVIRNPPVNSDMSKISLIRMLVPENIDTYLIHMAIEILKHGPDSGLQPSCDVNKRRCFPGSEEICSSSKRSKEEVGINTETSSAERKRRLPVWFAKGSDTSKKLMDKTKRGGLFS
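WRN at 20 nM final was preincubated with compound for 15 min at room temperature; reaction started with 100 nM forked duplex oligonucleotide carrying fluorophore and quencher plus 2 mM ATP (final). Unwinding followed kinetically by red fluorescence (ex 525/em 598 nm).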
L3MBTL1 inh: qHTS Assay for the Inhibitors of L3MBTL1; Lethal(3)malignant brain tumor-like protein 1 (Homo sapiens), Q9Y468; AlphaScreen L3MBTL1–H3K9me1 peptide binding; Potency, µM (series often up to 57.1 µM), most hits filed as inhibitors; 230,000 tested, 0.66% active; AID 485360, 2010; further: nearly all actives have a fitted effect of over 60% in size
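Displacement of a biotinylated histone H3(1-15) peptide monomethylated at Lys9 (75 nM) from L3MBTL1 (50 nM) was measured by AlphaScreen after a 30 min room-temperature compound incubation; cefsulodin titration served as intraplate control.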
RECQ1 helicase: qHTS Assay for Inhibitors of RecQ-Like Dna Helicase 1 (RECQ1); 240,000 tested, 0.54% active; RECQ1 DNA unwinding, red fluorescence kinetic read; Potency, µM (doses to about 57.3 µM), actives largely listed as inhibitors; ATP-dependent DNA helicase Q1 (Homo sapiens), P46063; further: nearly all actives have a fitted effect of over 30% in size
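50 nM RECQ1T1 preincubated 15 min with compound in Tris pH 8.0 buffer with MgCl2, DTT, Tween-20 and 2.5 ug/ml poly(dI-dC); started with 200 nM TAMRA/BHQ-2 forked duplex and 2 mM ATP. Unwinding read as fluorescence (525/598 nm), two reads 2 h apart.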
BLM inh: qHTS Assay for Inhibitors of Bloom's syndrome helicase (BLM). RecQ-like DNA helicase BLM (Homo sapiens), P54132. recombinant BLM DNA unwinding, fluorescence dequenching. Potency, µM (titrated, usually from 56.1 µM), hits mostly inhibitors. 350,000 tested, 0.2% active. AID 2528, 2010; further: nearly all actives have a fitted effect of over 35% in size
APEX1 inh: qHTS Assay for Inhibitors of the Human Apurinic/apyrimidinic Endonuclease 1 (APE1) | recombinant APE1, TAMRA/BHQ-2 abasic DNA cleavage fluorescence | 350,000 tested, 0.35% active | AID 2517, 2012 | DNA repair nuclease/redox regulator APEX1 (Homo sapiens), P27695 | Potency, µM (series often up to 65.8 µM), actives largely listed as inhibitors; further: nearly all actives have a fitted effect of over 55% in size
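Readout is kinetic fluorescence (ex 525, em 598 nm) from cleavage of 50 nM TAMRA/BHQ-2 THF abasic duplex by 0.75 nM APE1, compound added 15 min beforehand at RT.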
Numbers stand for hits; ! = repeats disagree; [ ] = another dose, or the depositor's remark. The call rests on the fitted dose curve; in most records, active means well fitted curve in the direction sought with a large enough effect; inconclusive means small, poorly fitted or top-dose-only effect, or another doubt; inactive means no such curve, though single readings can be large; an effect the other way counts as inactive or inconclusive.

For Oc1c(Cl)cc(Cl)cc1Cl the results were RECQ1 helicase inconclusive and APEX1 inh inactive.
Screening CCCCCCCCCCCCCCOS(=O)(=O)O returned RECQ1 helicase inconclusive, BLM inh inconclusive and APEX1 inh inactive.
Screening O=C1NC(=O)C(=Cc2coc3ccccc3c2=O)C(=O)N1 returned WRN inhibitor inactive, RECQ1 helicase inactive, BLM inh inactive and APEX1 inh inactive.
`COC[C@H]1OC(=O)c2coc3c2[C@@]1(C)C1=C(C3=O)C2CCC(=O)[C@@]2(C)C[C@H]1OC(C)=O` (stereo partly drawn) gave RECQ1 helicase 35.5µM, BLM inh inactive and APEX1 inh inconclusive.
For O=C1C(=O)C(Cl)=C(Cl)C(Cl)=C1Cl the results were WRN inhibitor 39.8µM.
Screening Cc1ccc(N)c(C)c1 returned WRN inhibitor inactive, L3MBTL1 inh inactive, RECQ1 helicase inactive and APEX1 inh inactive.
For CN[C@H]1C[C@@H](N)[C@H](O)[C@@H](O[C@@H]2O[C@H](CO)[C@H](O)[C@@H]3OC4(O[C@H]23)O[C@H](C(N)CO)[C@H](O)[C@H](O)[C@H]4O)[C@@H]1O (stereo partly drawn) the results were APEX1 inh inactive.
`COC[C@H]1OC(=O)c2coc3c2[C@@]1(C)C1=C(C3=O)[C@H]2CCC(=O)[C@@]2(C)C[C@H]1OC(C)=O` gave RECQ1 helicase 12.6µM, BLM inh inactive and APEX1 inh inactive.
ClC1=C(Cl)C(Cl)(C2(Cl)C(Cl)=C(Cl)C(Cl)=C2Cl)C(Cl)=C1Cl was read as RECQ1 helicase inconclusive, BLM inh inactive and APEX1 inh 11.2µM.
`CC(C)c1cc2c(c(O)c1O)[C@@]1(C(=O)O)CCCC(C)(C)[C@@H]1CC2` gave RECQ1 helicase inactive, BLM inh inactive and APEX1 inh inactive.
Screening COc1ccc(C=C2C(=O)NC(=S)NC2=O)cc1 returned WRN inhibitor 50.1µM.
`CCc1ccccc1N1C(=O)/C(=C/c2ccc(N3CCN(C)CC3)o2)C(=O)NC1=S` gave WRN inhibitor 50.1µM, L3MBTL1 inh inactive, RECQ1 helicase inactive, BLM inh inactive and APEX1 inh inactive.
`O=C(O)C(Br)Br` gave RECQ1 helicase 35.5µM and APEX1 inh inactive.
For Cn1ncnc2c(=O)n(C)c(=O)nc1-2 the results were WRN inhibitor inactive[11.6 µM], L3MBTL1 inh inactive, RECQ1 helicase inconclusive, BLM inh 1.12µM and APEX1 inh inconclusive.
CC(=O)O.CC(=O)O.[Cd] was read as RECQ1 helicase inconclusive, BLM inh inconclusive and APEX1 inh 3.98µM.
Screening CN(C)[C@@H]1C(=O)C(C(N)=O)=C(O)[C@@]2(O)C(=O)C3=C(O)c4c(O)cccc4[C@@](C)(O)C3[C@H](O)C12 (stereo partly drawn) returned WRN inhibitor 39.8µM!, L3MBTL1 inh 3.16µM and APEX1 inh inactive.
For COc1cc(C=C(C#N)C#N)cc(O)c1O the results were RECQ1 helicase inactive and APEX1 inh inactive.
`O=C(O)/C=C\C(=O)O` gave WRN inhibitor inactive, L3MBTL1 inh inactive, RECQ1 helicase inactive and APEX1 inh inactive.
Screening N#CC1=C(N)Oc2c(c(=O)oc3ccccc23)C1c1ccc([N+](=O)[O-])o1 (stereo not drawn) returned WRN inhibitor inconclusive, L3MBTL1 inh inconclusive, RECQ1 helicase inactive, BLM inh inactive and APEX1 inh 35.5µM.
`Cc1ccc(-n2c(O)c(C=NCc3ccco3)c(=O)[nH]c2=S)cc1C` gave WRN inhibitor inconclusive, L3MBTL1 inh 31.6µM, RECQ1 helicase inactive, BLM inh inconclusive and APEX1 inh inconclusive.
`FC(F)(F)c1ccc(Cl)cc1` gave RECQ1 helicase inactive and APEX1 inh inactive.
`N.N.N.N.N.N.N.N.N.N.N.N.N.N.O.O.[Cl-].[Cl-].[Cl-].[Cl-].[Cl-].[Cl-].[Ru].[Ru].[Ru]` gave RECQ1 helicase 14.1µM and APEX1 inh inactive.
Cc1cccc(N2C(=O)/C(=C/c3ccc(N4CCN(C)CC4)o3)C(=O)NC2=S)c1C was read as WRN inhibitor 31.6µM, L3MBTL1 inh inactive, RECQ1 helicase inactive, BLM inh inactive and APEX1 inh inactive.
Screening C#CCOCCOCCOCCNc1nc(N2CCN(C(=O)CCCCCCCCCCNC(=O)[C@H]([C@@H](C)CC)n3cc(CCCCN=C(N)N)nn3)CC2)nc(N2CCN(C(=O)CCCCCCCCCCNC(=O)[C@H](CO)n3cc(CCCCCN)nn3)CC2)n1 returned WRN inhibitor 22.4µM, L3MBTL1 inh inactive and APEX1 inh inconclusive.
For Cc1ccc(N=Nc2cc(C)ccc2N)cc1 the results were WRN inhibitor inactive, L3MBTL1 inh 14.1µM, RECQ1 helicase inactive, BLM inh inactive and APEX1 inh inactive.
ClC1=C(Cl)[C@]2(Cl)[C@@H]3[C@H]4C[C@H]([C@@H]5O[C@H]45)[C@@H]3[C@@]1(Cl)C2(Cl)Cl was read as APEX1 inh inactive.
For O=C1NC(=S)NC(=O)C1=Cc1ccc(OCc2ccccc2)cc1 the results were WRN inhibitor 35.5µM.
`O=C1NC(=O)C(=C/C=C/c2coc3ccc(Br)cc3c2=O)C(=O)N1` gave L3MBTL1 inh inactive, RECQ1 helicase 35.5µM, BLM inh inactive and APEX1 inh inconclusive.
`CC(C)Oc1ccc(C2C(C#N)=C(N)Oc3c2c(=O)oc2ccccc32)cc1` (stereo not drawn) gave WRN inhibitor inactive, L3MBTL1 inh inactive, RECQ1 helicase inactive, BLM inh inactive and APEX1 inh inactive.
O=C1C(Cl)=C(Cl)C(=O)C(Cl)=C1Cl was read as RECQ1 helicase inconclusive, BLM inh inactive and APEX1 inh 39.8µM.
For CN(C)C1C(=O)C(C(N)=O)=C(O)[C@@]2(O)C(=O)C3=C(O)c4c(O)cccc4[C@@](C)(O)C3[C@H](O)C12 (stereo partly drawn) the results were RECQ1 helicase inactive, BLM inh inactive and APEX1 inh inactive.
C(=NC1CCCCC1)=NC1CCCCC1 was read as RECQ1 helicase inactive and APEX1 inh inactive.
N#CC(C#N)=Cc1ccc(O)c(O)c1 was read as WRN inhibitor inactive, L3MBTL1 inh 22.4µM, RECQ1 helicase inactive, BLM inh inactive and APEX1 inh inconclusive.
`ClP(Cl)(Cl)(Cl)Cl` gave RECQ1 helicase inactive and APEX1 inh inactive.
CCn1c(N)c(C(=O)NC)sc1=S was read as WRN inhibitor 56.2µM, RECQ1 helicase inactive, BLM inh inactive and APEX1 inh inactive.
